Assay results from PubChem BioAssay AID1159580 (chemical genetic matrix, 2015).
Where “and” joins values, the source holds several entries; their conditions need not be identical. Identical values can stand only once. In all, about 5,500 compounds went through this assay and about 2,000 (36%) were called active. Inconclusive results (about 18%) are left out. No stated cut-off is given here; in the data, active means normalized growth mostly below about 0.91 (no sharp cut-off); inconclusive means no clear call, values can overlap the other calls; inactive means mostly above about 0.92. The list shows a part of the results.

Test: chemical genetic growth profiling, strain panel (AID 1159580);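 further: tested at 20 µM; growth read once vehicle control cultures reached saturation at 30 °C; 1 = growth at the plate median or of vehicle wells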
Conditions: growth OD

Measured: normalized growth

NCCCNCCSP(=O)(O)O
inactive: S. cerevisiae deletion strains, locus YJR075W, strain HOC1, stronger effect = lower value 1.01 | S. cerevisiae deletion strains, locus YKL009W, strain mrt4, stronger effect = lower value 0.969 | S. cerevisiae deletion strains, locus YKL068W, stronger effect = lower value 0.982 | S. cerevisiae deletion strains, locus YKL085W, strain MDH1 (second series), stronger effect = lower value 0.985 | S. cerevisiae deletion strains, locus YKL085W, strain MDH1, stronger effect = lower value 0.985 | S. cerevisiae deletion strains, locus YKL160W, strain elf1, stronger effect = lower value 0.963 | S. cerevisiae deletion strains, locus YKL190W, strain CNB1, stronger effect = lower value 0.988 | S. cerevisiae deletion strains, locus YKR001C, strain vps1, stronger effect = lower value 0.986 | S. cerevisiae deletion strains, locus YKR026C, strain gcn3, stronger effect = lower value 0.984 | S. cerevisiae deletion strains, locus YKR091W, strain srl3, stronger effect = lower value 0.969 | S. cerevisiae deletion strains, locus YLL001W, strain dnm1, stronger effect = lower value 0.954 | S. cerevisiae deletion strains, locus YLL026W, stronger effect = lower value 0.972 | S. cerevisiae deletion strains, locus YLL041C, strain sdh2, stronger effect = lower value 0.983 | S. cerevisiae deletion strains, locus YLR027C, strain aat2, stronger effect = lower value 0.964 | S. cerevisiae deletion strains, locus YLR039C, strain RIC1, stronger effect = lower value 0.974 | S. cerevisiae deletion strains, locus YLR058C, strain SHM2, stronger effect = lower value 0.989 | S. cerevisiae deletion strains, locus YLR102C, strain apc9, stronger effect = lower value 0.992 | S. cerevisiae deletion strains, locus YLR221C, strain rsa3, stronger effect = lower value 0.952 | S. cerevisiae deletion strains, locus YLR258W, strain gsy2, stronger effect = lower value 0.994 | S. cerevisiae deletion strains, locus YLR262C, strain YPT6 (second series), stronger effect = lower value 0.96 | S. cerevisiae deletion strains, locus YLR262C, strain YPT6, stronger effect = lower value 0.973 | S. cerevisiae deletion strains, locus YLR268W, strain sec22, stronger effect = lower value 0.995 | S. cerevisiae deletion strains, locus YLR320W, strain mms22, stronger effect = lower value 0.961 | S. cerevisiae deletion strains, locus YLR330W, strain CHS5, stronger effect = lower value 0.989 | S. cerevisiae deletion strains, locus YLR342W, strain FKS1 (second series), stronger effect = lower value 0.975 | S. cerevisiae deletion strains, locus YLR342W, strain FKS1, stronger effect = lower value 0.979 | S. cerevisiae deletion strains, locus YLR357W, strain rsc2, stronger effect = lower value 0.957 | S. cerevisiae deletion strains, locus YLR370C, strain arc18, stronger effect = lower value 0.969 | S. cerevisiae deletion strains, locus YLR371W, strain rom2, stronger effect = lower value 0.974 | S. cerevisiae deletion strains, locus YLR384C, strain iki3, stronger effect = lower value 0.96 | S. cerevisiae deletion strains, locus YLR418C, strain cdc73, stronger effect = lower value 1.01 | S. cerevisiae deletion strains, locus YML016C, strain PPZ1, stronger effect = lower value 0.99 | S. cerevisiae deletion strains, locus YML032C, strain rad52, stronger effect = lower value 0.978 | S. cerevisiae deletion strains, locus YML120C, strain ndi1, stronger effect = lower value 0.964 | S. cerevisiae deletion strains, locus YML124C, strain tub3, stronger effect = lower value 0.991 | S. cerevisiae deletion strains, locus YMR058W, strain fet3, stronger effect = lower value 0.976 | S. cerevisiae deletion strains, locus YMR078C, strain ctf18, stronger effect = lower value 0.981 | S. cerevisiae deletion strains, locus YMR125W, strain sto1, stronger effect = lower value 0.975 | S. cerevisiae deletion strains, locus YMR129W, stronger effect = lower value 0.99 | S. cerevisiae deletion strains, locus YMR205C, strain PFK2, stronger effect = lower value 0.937 | S. cerevisiae deletion strains, locus YMR223W, strain ubp8, stronger effect = lower value 0.973 | S. cerevisiae deletion strains, locus YMR231W, strain pep5, stronger effect = lower value 0.978 | S. cerevisiae deletion strains, locus YMR263W, strain SAP30, stronger effect = lower value 0.997 and 0.98 | S. cerevisiae deletion strains, locus YMR307W, strain GAS1, stronger effect = lower value 0.974 | S. cerevisiae deletion strains, locus YNL067W, strain RPL9B, stronger effect = lower value 0.984 | S. cerevisiae deletion strains, locus YNL071W, strain lat1, stronger effect = lower value 0.983 | S. cerevisiae deletion strains, locus YNL128W, strain TEP1, stronger effect = lower value 1.01 and 1 | S. cerevisiae deletion strains, locus YNL153C, strain GIM3, stronger effect = lower value 1.01 and 0.993 | S. cerevisiae deletion strains, locus YNL175C, strain NOP13, stronger effect = lower value 1.01 | S. cerevisiae deletion strains, locus YNL197C, strain WHI3, stronger effect = lower value 1 | S. cerevisiae deletion strains, locus YNL209W, strain ssb2, stronger effect = lower value 0.981 | S. cerevisiae deletion strains, locus YNL224C, strain SQS1, stronger effect = lower value 0.988 | S. cerevisiae deletion strains, locus YNL233W, strain BNI4, stronger effect = lower value 0.997 | S. cerevisiae deletion strains, locus YNL248C, strain rpa49, stronger effect = lower value 0.977 | S. cerevisiae deletion strains, locus YNL250W, strain rad50, stronger effect = lower value 0.981 | S. cerevisiae deletion strains, locus YNL271C, strain bni1, stronger effect = lower value 0.994 | S. cerevisiae deletion strains, locus YNL298W, strain CLA4, stronger effect = lower value 0.988 | S. cerevisiae deletion strains, locus YNL307C, strain MCK1, stronger effect = lower value 0.989 | S. cerevisiae deletion strains, locus YNL322C, strain KRE1 (second series), stronger effect = lower value 0.956 | S. cerevisiae deletion strains, locus YNL322C, strain KRE1, stronger effect = lower value 1 | S. cerevisiae deletion strains, locus YNR049C, strain mso1, stronger effect = lower value 0.963 | S. cerevisiae deletion strains, locus YNR052C, strain pop2, stronger effect = lower value 0.986 | S. cerevisiae deletion strains, locus YOL006C, strain TOP1, stronger effect = lower value 1.02 | S. cerevisiae deletion strains, locus YOL012C, strain htz1 0.741 | S. cerevisiae deletion strains, locus YOL147C, strain pex11, stronger effect = lower value 0.988 | S. cerevisiae deletion strains, locus YOR001W, strain rrp6, stronger effect = lower value 1.02 | S. cerevisiae deletion strains, locus YOR061W, strain CKA2, stronger effect = lower value 1 | S. cerevisiae deletion strains, locus YOR069W, strain VPS5, stronger effect = lower value 0.995 | S. cerevisiae deletion strains, locus YOR070C, strain gyp1, stronger effect = lower value 0.982 | S. cerevisiae deletion strains, locus YOR080W, strain dia2, stronger effect = lower value 0.968 | S. cerevisiae deletion strains, locus YOR083W, strain WHI5 (second series), stronger effect = lower value 1.01 | S. cerevisiae deletion strains, locus YOR083W, strain WHI5, stronger effect = lower value 0.96 | S. cerevisiae deletion strains, locus YOR106W, strain vam3, stronger effect = lower value 0.931 | S. cerevisiae deletion strains, locus YOR136W, strain idh2, stronger effect = lower value 0.992 | S. cerevisiae deletion strains, locus YOR144C, strain elg1, stronger effect = lower value 0.982 | S. cerevisiae deletion strains, locus YOR184W, strain ser1, stronger effect = lower value 0.962 | S. cerevisiae deletion strains, locus YOR265W, strain rbl2, stronger effect = lower value 0.984 | S. cerevisiae deletion strains, locus YOR270C, strain vph1, stronger effect = lower value 0.924 | S. cerevisiae deletion strains, locus YOR290C, strain snf2, stronger effect = lower value 0.965 | S. cerevisiae deletion strains, locus YOR316C, strain cot1, stronger effect = lower value 0.977 | S. cerevisiae deletion strains, locus YPL051W, strain arl3, stronger effect = lower value 0.987 | S. cerevisiae deletion strains, locus YPL055C, strain LGE1, stronger effect = lower value 1.02 and 0.958 | S. cerevisiae deletion strains, locus YPL078C, strain atp4, stronger effect = lower value 0.971 | S. cerevisiae deletion strains, locus YPL106C, strain sse1, stronger effect = lower value 0.954 | S. cerevisiae deletion strains, locus YPL240C, strain hsp82, stronger effect = lower value 0.993 | S. cerevisiae deletion strains, locus YPL241C, strain CIN2, stronger effect = lower value 0.998 and 0.991 | S. cerevisiae deletion strains, locus YPR119W, strain clb2, stronger effect = lower value 0.995 | S. cerevisiae deletion strains, locus YPR141C, strain kar3, stronger effect = lower value 0.976 | S. cerevisiae deletion strains, locus YPR163C, strain tif3, stronger effect = lower value 0.986 | S. cerevisiae deletion strains, locus YPR167C, strain met16, stronger effect = lower value 0.995 | S. cerevisiae deletion strains, strain wtn01, stronger effect = lower value 0.99 | S. cerevisiae strains, strain wild type, stronger effect = lower value 0.977
